dFosB act – enhances mouse delta FosB homodimer DNA binding; P13346; purified delta FosB, TAMRA-CDK5 oligo fluorescence polarization; percent of positive-control signal above neutral wells; activation, % at 25 µM; hit rate 0.99% among 340,000;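 active means mean activation above about 17%, with every replicate also reaching it, limit read from the data, passing the limit was not always enough; inconclusive means only one of the two conditions met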
Target sequence (P13346 whole entry, looked up): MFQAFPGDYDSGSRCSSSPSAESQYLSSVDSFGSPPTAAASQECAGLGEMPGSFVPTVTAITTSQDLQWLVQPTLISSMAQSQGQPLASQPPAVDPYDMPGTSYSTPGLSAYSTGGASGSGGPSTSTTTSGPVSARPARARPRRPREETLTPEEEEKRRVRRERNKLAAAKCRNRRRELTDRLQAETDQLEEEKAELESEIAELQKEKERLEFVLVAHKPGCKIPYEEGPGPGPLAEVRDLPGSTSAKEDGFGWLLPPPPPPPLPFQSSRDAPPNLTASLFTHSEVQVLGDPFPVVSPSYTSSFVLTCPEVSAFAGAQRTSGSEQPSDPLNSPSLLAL
ZTA DNA inh – counter-screen for EBNA-1 inhibitors: inhibitors of Epstein-Barr virus ZTA; AID 2234; inhibition, % at 11 µM; ZTA-DNA binding, fluorescence polarization; P03206; hit rate 0.15% among 320,000; in the data active means inhibition above about 33%
Target sequence (P03206 whole entry, looked up): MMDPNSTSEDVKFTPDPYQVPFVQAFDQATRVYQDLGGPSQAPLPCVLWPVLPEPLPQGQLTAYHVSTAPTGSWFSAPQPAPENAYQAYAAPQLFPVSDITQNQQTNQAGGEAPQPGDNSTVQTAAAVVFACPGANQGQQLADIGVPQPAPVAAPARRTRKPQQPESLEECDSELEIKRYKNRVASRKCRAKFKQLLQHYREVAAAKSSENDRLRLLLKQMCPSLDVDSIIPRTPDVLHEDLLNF
Rpn11 inh – blocks the human proteasome subunit Rpn11 | hit rate 0.59% among 360,000 | inhibition, % at 20 µM | human 26S proteasome, Ub4-pepOG fluorescence polarization; 20S core pre-blocked with epoxomicin | AID 588493 | O00487;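 active means inhibition at 20 µM, scaled to each plate's controls, above about 33%, limit read from the data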
NR3A LBD binder – modulates the human NR3A ligand-binding domain; hit rate 2.5% among 340,000; Tm shift relative to glycine control, % at 25 µM; NR3A LBD differential scanning fluorimetry, Tm shift; 0% = protein alone, 100% = glycine-bound protein;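 active means melting temperature shift of at least 10% of the positive control shift, at one fixed dose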
EBNA-1 inhibitor – blocks EBNA-1 binding to DNA | EBNA-1 DNA binding, fluorescence polarization | inhibition, % at 14.8 µM | hit rate 0.34% among 300,000 | AID 1950; in the data active means inhibition above about 28%
TPT1 inh – C. albicans TPT1 enzyme inhibition; recombinant caTPT1, FP RNA substrate dephosphorylation; hit rate 0.81% among 300,000; AID 1962; inhibition, % at 5 µM;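 active means inhibition above the mean of all tested compounds plus 3 SD, set per screening campaign, cut at about 24% in these data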;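 further: plate controls were DMSO alone for no effect and ferristatin control at 100 nM for full effect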
An asterisk follows results filed as active; ? = inconclusive; · = no result shown. Rows were chosen to be rich in hits. Some 4.5% of all compounds tested hit in one or more screens of this group.

SMILES | dFosB act | ZTA DNA inh | Rpn11 inh | NR3A LBD binder | EBNA-1 inhibitor | TPT1 inh
Cc1nc(C)c(-c2csc(Nc3ccc(F)cc3)n2)s1 | -8.5 | -11.3 | 2.0 | 15.5* | 3.5 | -2.2
NC1=NC(c2cn(-c3ccccc3)nc2-c2cccs2)n2c(nc3ccccc32)N1 (stereo not given) | 36.8* | 11.4 | 1.3 | -6.0 | 4.6 | 1.5
CCCCNc1nc(Nc2ccc(C)c(Cl)c2)c2cnn(C)c2n1 | -8.4 | 16.5 | 2.2 | 15.4* | 3.9 | 3.8
CCOc1ccccc1NC(=O)C1CCN(C(=O)c2cccs2)CC1 | 6.7 | -1.4 | -3.9 | -0.2 | -2.1 | -1.5
Cc1c(C)n(CCN(C)C)c2ccc(C(=O)OCCN(C)C)cc12 | 20.2* | -5.2 | 2.1 | 0.2 | 3.0 | 0.9
Fc1ccc(F)c(C2=NNC(=Nc3ccccc3F)SC2)c1 | -1.6 | 2.4 | 7.5 | 1.0 | 11.9 | -3.8
COc1ccc(NS(=O)(=O)c2ccc(O)c(NS(=O)(=O)c3ccc(NC(C)=O)cc3)c2)cc1 | -9.1 | · | 2.6 | -2.3 | · | ·
CCN1C(=O)[C@H]2[C@@H](c3ccc(C)cc3)N3C(=O)N(c4ccc(C(F)(F)F)cc4)C(=O)[C@@]3(Cc3ccccc3)[C@H]2C1=O | 2.1 | -4.6 | 1.7 | 0.1 | -1.6 | -3.3
FC(F)(F)c1cccc(N2CCN(c3ccc4nnc(-c5ccccc5)n4n3)CC2)c1 | -7.3 | 1.5 | 2.6 | 22.2* | -11.8 | -4.2
CC(=O)OCCNc1cc(N2CCN(C)CC2)c2noc3c2c1C(=O)c1ccccc1-3 | -14.2 | · | -21.1 | 0.4 | · | ·
CCCN(CCC)Cc1c(C(=O)N/N=C/c2ccc(Br)cc2)nnn1-c1nonc1N | -27.2 | 10.5 | 2.6 | 22.0* | 12.1 | -1.5
CCCOc1ccc(F)cc1-c1cc(C(=O)NCc2ccco2)[nH]n1 | · | · | 1.1 | · | · | ·
Cc1ccc(S(=O)(=O)N2CCCOC2CNC(=O)C(=O)NC2CCCCC2)cc1 (stereo not given) | 0.3 | 4.5 | 2.4 | -1.0 | -14.4 | 2.3
C/C(=N/NC(=O)c1ccc2nc[nH]c2c1)c1cccs1 | 2.2 | 10.5 | -2.0 | 1.7 | 0.8 | 0.9
O=[N+]([O-])c1ccc(COc2ccc(-c3[nH]ncc3-c3ccc(Cl)cc3)c(O)c2)cc1 | 2.7 | -5.0 | -4.7 | 34.5* | 4.7 | -2.9
COC(=O)CNC(=O)/C=C/c1cc(Br)ccc1OC | -7.1 | 1.1 | -3.4 | -0.2 | 8.8 | -0.7
O=S(=O)(Nc1cc(Cl)ccc1-n1cncn1)c1cc(Br)ccc1Br | 3.3 | 2.6 | -15.6 | 22.5* | · | ·
COc1cc(/C=N/NC(=O)c2nnn(-c3nonc3N)c2C(C)C)ccc1OCc1ccc(F)cc1 | 3.1 | 9.9 | 0.0 | 31.2* | -19.0 | -0.5
COc1ccc(C(=O)Nc2ccc(C(=O)Nc3nccs3)cc2)cc1[N+](=O)[O-] | 7.5 | 13.8 | -5.9 | 22.2* | -4.2 | -4.1
N#CCCn1cc(/C=C2\NC(=S)N(c3ccccc3)C2=O)c(-c2ccc(-c3ccccc3)cc2)n1 | -3.8 | -14.2 | 5.7 | 22.4* | -1.6 | 3.0
COc1cc(NC(=O)c2csc(-c3ccncc3)n2)cc(C(=O)Nc2cccc(C(F)(F)F)c2)c1 | ? | 3.6 | 1.6 | -1.1 | 5.5 | -1.4
COc1cccc(-c2ccc3nnc(SCC(=O)Nc4ccc(NC(C)=O)cc4)n3n2)c1 | -7.3 | -25.1 | 7.6 | 0.5 | -2.1 | 0.1
CN1OC[C@@H]2CN(S(=O)(=O)c3ccccc3)[C@H](c3ccc(N4CCCCC4)cc3)C[C@@H]21 | · | · | 2.9 | · | · | ·
COc1ccc(CC(=O)NNC(=S)Nc2ccccc2)cc1Cl | -3.3 | -9.0 | 7.8 | -11.7 | -2.1 | -1.4
O=C(Nc1ccc(NC(=O)c2ccc([N+](=O)[O-])o2)cc1Cl)c1ccco1 | -4.2 | -1.2 | -3.2 | 22.2* | -11.8 | -0.9
SMILES | dFosB act | ZTA DNA inh | Rpn11 inh | NR3A LBD binder | EBNA-1 inhibitor | TPT1 inh
CC(Sc1nnc(-c2ccco2)n1C)C(=O)Nc1nccs1 (stereo not given) | -3.0 | 11.3 | -4.5 | 20.8* | 7.0 | -1.3
O=C(CCCN1C(=O)/C(=C\c2cccs2)SC1=S)Nc1cccnc1 | -1.6 | -8.5 | 3.2 | 13.4* | 1.6 | -1.4
CCOC(=O)c1c(NC(=O)CSc2ncnc3[nH]ncc23)sc2c1CCC(C)C2 (stereo not given) | -10.7 | -1.7 | 10.3 | 0.1 | -2.1 | 3.5
COC(=O)c1c(C)[nH]c(O)c1C=Nc1ccc(C(C)C)cc1 | 3.4 | 4.5 | 35.5 | -9.8 | -3.3 | 8.9
CNc1oc(-c2ccccc2)nc1S(=O)(=O)c1ccc(C)cc1 | -13.7 | 2.4 | -2.5 | 0.1 | 1.9 | 0.4
CCOC(=O)c1c(C)[nH]c(C(=O)COC(=O)c2ccco2)c1C | -3.4 | · | 2.1 | 3.2 | · | ·
CCC(CC)c1nnc(NC(=O)c2cc(C(=O)OC)cc([N+](=O)[O-])c2)s1 | -6.4 | 11.2 | -13.1 | -7.4 | 4.5 | -2.9
Nc1nnc(-c2cn(-c3ccccc3)nc2-c2ccc(Cl)cc2)o1 | -2.3 | -1.9 | 0.3 | 24.9* | 11.0 | 2.4
O=C1c2ccccc2C(O)(c2ccccc2)N1c1ccncc1 (stereo not given) | -0.3 | 5.6 | -0.9 | 4.1 | 5.9 | -0.7
COc1ccc(/C=C\C(=O)Oc2cccc(/C=N/NC(=O)Cc3ccc(OC)c(OC)c3)c2)cc1 | -8.0 | -8.6 | 7.0 | -3.1 | -4.8 | 0.8
CN(C)S(=O)(=O)c1ccc(Cl)c(NC(=O)C2CCN(S(=O)(=O)c3cccs3)CC2)c1 | 1.0 | 6.0 | 1.9 | -0.2 | · | ·
O=C(CSc1ccccn1)c1ccc(F)cc1 | 4.5 | 10.3 | -3.0 | 2.2 | 9.2 | -1.2
COC(=O)CN1C(=O)N/C(=C/c2ccc(OC)cc2)C1=O | -6.2 | 3.5 | 8.0 | 0.8 | 5.0 | -2.1
CCN(CC)CCN1C(=O)C(O)=C(C(C)=O)C1c1ccc(OC)c(OC)c1 (stereo not given) | 1.9 | -2.3 | 0.3 | 11.0* | -2.6 | -0.1
CCOc1cccc(C2C(C(=O)c3ccc(C)o3)=C(O)C(=O)N2c2nnc(C)s2)c1 (stereo not given) | -2.0 | · | 3.3 | 4.2 | · | ·
O=C(NCCc1ccccc1)C1CC(=O)N(C2CCCCC2)C1 (stereo not given) | 1.4 | 0.0 | 9.5 | 3.8 | 9.5 | 2.3
O=C(Nc1ccc2oc(-c3cccnc3)nc2c1)c1cccnc1 | -10.9 | -11.4 | -0.2 | -2.8 | 0.9 | 2.1
COc1ccc(NC(=O)CN(C)CC(=O)NCc2ccc(C)cc2)cc1 | 2.3 | -3.4 | 3.2 | 1.1 | · | ·
COc1ccc(/C=N/Nc2cc(C)nc3c(C)cccc23)cc1 | 6.1 | -17.2 | -11.9 | 6.6 | 1.7 | 2.7
O=C(COc1ccc(Cl)cc1Cl)Nc1ccc(C(=O)Nc2ccccc2C(=O)O)cc1 | -26.9 | 0.5 | 6.6 | 15.9* | -1.2 | -1.2
CC(C)OC(=O)C(C(=O)C(F)(F)F)c1cc(NS(=O)(=O)c2ccc3ccccc3c2)c2ccccc2c1O (stereo not given) | -17.5 | -7.4 | 16.9 | 24.3* | 11.1 | -2.0
Cn1c(CCCOc2ccc(Cl)cc2Cl)nnc1SCC(=O)Nc1ccc(F)c(Cl)c1 | -10.4 | -9.5 | -2.2 | 23.8* | 0.0 | -2.3
O=C(Nc1ccc(F)cc1)Nc1ccc2c(c1)CCC2 | 6.6 | 14.2 | -9.5 | 8.5 | -0.9 | 0.2
c1ccc(COc2ccc(Nc3ncnc4nc[nH]c34)cc2)cc1 | -6.5 | -4.6 | -8.5 | 25.7* | -7.5 | -0.2

Screening results: PubChem, several laboratories
